This is an account of results in paper PMC9911399, “Two distinct binding modes provide the RNA-binding protein RbFox with extraordinary sequence specificity”.

T1: RBFOX1 RRM (Homo sapiens, UniProt Q9NWB1 109-208)
T1 sequence: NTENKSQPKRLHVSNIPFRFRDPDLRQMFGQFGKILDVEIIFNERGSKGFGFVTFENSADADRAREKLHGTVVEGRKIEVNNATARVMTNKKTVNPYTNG

B1: GACCAGC (DNA:RNA)
RNA: GGGAGACCGGAAUUCAGAUUGUCCGACCAGCUUAAAUCCCGUCGUAGCCACCA
DNA 1: CAATCTGAATTCCGGTCTCCC
DNA 2: TGGTGGCTACGACGGGATT
B2: GGGGUCA (DNA:RNA)
RNA: B1 RNA with A26G, C27G, C28G, A29U, G30C, C31A
DNA 1: CAATCTGAATTCCGGTCTCCC
DNA 2: TGGTGGCTACGACGGGATT
B3: AGGUCAC (DNA:RNA)
RNA: B1 RNA with G25A, A26G, C27G, C28U, A29C, G30A
DNA 1: CAATCTGAATTCCGGTCTCCC
DNA 2: TGGTGGCTACGACGGGATT
B4: CCUAGCG (DNA:RNA)
RNA: GGGAGACCGGAAUUCAGAUUGUCCCCUAGCGUUAAAUCCCGUCGUAGCCACCA
DNA 1: CAATCTGAATTCCGGTCTCCC
DNA 2: TGGTGGCTACGACGGGATT
B5: GAAUCAG (DNA:RNA)
RNA: B1 RNA with C27A, C28U, A29C, G30A, C31G
DNA 1: CAATCTGAATTCCGGTCTCCC
DNA 2: TGGTGGCTACGACGGGATT
B6: UUGAAGG (DNA:RNA)
RNA: B4 RNA with C25U, C26U, U27G, G29A, C30G
DNA 1: CAATCTGAATTCCGGTCTCCC
DNA 2: TGGTGGCTACGACGGGATT
B7: CUUACUA (DNA:RNA)
RNA: B4 RNA with C26U, G29C, C30U, G31A
DNA 1: CAATCTGAATTCCGGTCTCCC
DNA 2: TGGTGGCTACGACGGGATT
B8: UCUCGCU (DNA:RNA)
RNA: B4 RNA with C25U, A28C, G31U
DNA 1: CAATCTGAATTCCGGTCTCCC
DNA 2: TGGTGGCTACGACGGGATT
B9: GGGGAUU (DNA:RNA)
RNA: B1 RNA with A26G, C27G, C28G, G30U, C31U
DNA 1: CAATCTGAATTCCGGTCTCCC
DNA 2: TGGTGGCTACGACGGGATT
B10: GCGGUUC (DNA:RNA)
RNA: B1 RNA with A26C, C27G, C28G, A29U, G30U
DNA 1: CAATCTGAATTCCGGTCTCCC
DNA 2: TGGTGGCTACGACGGGATT
B11: GGAGAUU (DNA:RNA)
RNA: B1 RNA with A26G, C27A, C28G, G30U, C31U
DNA 1: CAATCTGAATTCCGGTCTCCC
DNA 2: TGGTGGCTACGACGGGATT
B12: CGGGGAU (DNA:RNA)
RNA: B4 RNA with C26G, U27G, A28G, C30A, G31U
DNA 1: CAATCTGAATTCCGGTCTCCC
DNA 2: TGGTGGCTACGACGGGATT
B13: GCGGAUU (DNA:RNA)
RNA: B1 RNA with A26C, C27G, C28G, G30U, C31U
DNA 1: CAATCTGAATTCCGGTCTCCC
DNA 2: TGGTGGCTACGACGGGATT
B14: CGCGGAU (DNA:RNA)
RNA: B4 RNA with C26G, U27C, A28G, C30A, G31U
DNA 1: CAATCTGAATTCCGGTCTCCC
DNA 2: TGGTGGCTACGACGGGATT
B15: GGGAGAU (DNA:RNA)
RNA: B4 RNA with C25G, C26G, U27G, C30A, G31U
DNA 1: CAATCTGAATTCCGGTCTCCC
DNA 2: TGGTGGCTACGACGGGATT
B16: GCGGCGG (DNA:RNA)
RNA: B4 RNA with C25G, U27G, A28G, G29C, C30G
DNA 1: CAATCTGAATTCCGGTCTCCC
DNA 2: TGGTGGCTACGACGGGATT
B17: GCGGGAU (DNA:RNA)
RNA: B4 RNA with C25G, U27G, A28G, C30A, G31U
DNA 1: CAATCTGAATTCCGGTCTCCC
DNA 2: TGGTGGCTACGACGGGATT
B18: GGGGGAU (DNA:RNA)
RNA: B4 RNA with C25G, C26G, U27G, A28G, C30A, G31U
DNA 1: CAATCTGAATTCCGGTCTCCC
DNA 2: TGGTGGCTACGACGGGATT
B19: GCGGUUG (DNA:RNA)
RNA: B4 RNA with C25G, U27G, A28G, G29U, C30U
DNA 1: CAATCTGAATTCCGGTCTCCC
DNA 2: TGGTGGCTACGACGGGATT
B20: GGGAAUU (DNA:RNA)
RNA: B1 RNA with A26G, C27G, C28A, G30U, C31U
DNA 1: CAATCTGAATTCCGGTCTCCC
DNA 2: TGGTGGCTACGACGGGATT
B21: AUUGUUU (DNA:RNA)
RNA: B4 RNA with C25A, C26U, A28G, G29U, C30U, G31U
DNA 1: CAATCTGAATTCCGGTCTCCC
DNA 2: TGGTGGCTACGACGGGATT
B22: GUUCAGC (DNA:RNA)
RNA: B1 RNA with A26U, C27U
DNA 1: CAATCTGAATTCCGGTCTCCC
DNA 2: TGGTGGCTACGACGGGATT
B23: AAUAUGG (DNA:RNA)
RNA: B4 RNA with C25A, C26A, G29U, C30G
DNA 1: CAATCTGAATTCCGGTCTCCC
DNA 2: TGGTGGCTACGACGGGATT
B24: CGCGAUU (DNA:RNA)
RNA: B1 RNA with G25C, A26G, C28G, G30U, C31U
DNA 1: CAATCTGAATTCCGGTCTCCC
DNA 2: TGGTGGCTACGACGGGATT
B25: UAUGUGA (DNA:RNA)
RNA: B1 RNA with G25U, C27U, C28G, A29U, C31A
DNA 1: CAATCTGAATTCCGGTCTCCC
DNA 2: TGGTGGCTACGACGGGATT
B26: GUAUUGA (DNA:RNA)
RNA: B1 RNA with A26U, C27A, C28U, A29U, C31A
DNA 1: CAATCTGAATTCCGGTCTCCC
DNA 2: TGGTGGCTACGACGGGATT
B27: ACGGAUU (DNA:RNA)
RNA: B4 RNA with C25A, U27G, A28G, G29A, C30U, G31U
DNA 1: CAATCTGAATTCCGGTCTCCC
DNA 2: TGGTGGCTACGACGGGATT
B28: GGGAAAU (DNA:RNA)
RNA: B1 RNA with A26G, C27G, C28A, G30A, C31U
DNA 1: CAATCTGAATTCCGGTCTCCC
DNA 2: TGGTGGCTACGACGGGATT
B29: GUUAAAU (DNA:RNA)
RNA: B4 RNA with C25G, C26U, G29A, C30A, G31U
DNA 1: CAATCTGAATTCCGGTCTCCC
DNA 2: TGGTGGCTACGACGGGATT
B30: CGGGCGU (DNA:RNA)
RNA: B4 RNA with C26G, U27G, A28G, G29C, C30G, G31U
DNA 1: CAATCTGAATTCCGGTCTCCC
DNA 2: TGGTGGCTACGACGGGATT
B31: GGGAUUU (DNA:RNA)
RNA: B4 RNA with C25G, C26G, U27G, G29U, C30U, G31U
DNA 1: CAATCTGAATTCCGGTCTCCC
DNA 2: TGGTGGCTACGACGGGATT
B32: GGGGAAU (DNA:RNA)
RNA: B1 RNA with A26G, C27G, C28G, G30A, C31U
DNA 1: CAATCTGAATTCCGGTCTCCC
DNA 2: TGGTGGCTACGACGGGATT
B33: GGGCGUU (DNA:RNA)
RNA: B1 RNA with A26G, C27G, A29G, G30U, C31U
DNA 1: CAATCTGAATTCCGGTCTCCC
DNA 2: TGGTGGCTACGACGGGATT
B34: GGAUUUU (DNA:RNA)
RNA: B1 RNA with A26G, C27A, C28U, A29U, G30U, C31U
DNA 1: CAATCTGAATTCCGGTCTCCC
DNA 2: TGGTGGCTACGACGGGATT
B35: CGGGAUU (DNA:RNA)
RNA: B4 RNA with C26G, U27G, A28G, G29A, C30U, G31U
DNA 1: CAATCTGAATTCCGGTCTCCC
DNA 2: TGGTGGCTACGACGGGATT
B36: GGGGCGU (DNA:RNA)
RNA: B1 RNA with A26G, C27G, C28G, A29C, C31U
DNA 1: CAATCTGAATTCCGGTCTCCC
DNA 2: TGGTGGCTACGACGGGATT

Numbering of substitutions follows the chain as printed; changes in the protein carry UniProt numbers. In all, about 16,000 sequences were measured (“ka relative to ugcaugu”: median about 0.0091, highest 2% from about 0.032 on). What follows is part of a selection rich in the highest values, with near analogues and random picks from the rest.

The target in the test is T1, RBFOX1 RRM. Briefly: EMSA; HiTS-Eq, 1 nM pool, 10 min; buffer printed only for the single-RNA assays: 10 mM Tris pH 7.5, 150 mM NaCl, 3.4 mM EDTA, 0.001% NP-40, 30 C. The following applies: tags: His6 N-terminal (pET28a); label: 5' 32P. The gist of the method: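 A pool of RNA with 7 randomized nucleotides, 5′-radiolabelled and with DNA-annealed flanks, was equilibrated at 1 nM for 10 min in 50 µL with purified RbFox RRM, wild type or mutant, across increasing protein concentrations. Free RNA was separated by 8% native PAGE, excised, reverse-transcribed, barcoded by PCR and sequenced. Relative association constants were obtained from read-count changes of each RNA species versus the control reaction and normalised to the cognate motif.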
For orientation: A gel shift assay detects complexes by their altered migration in electrophoresis.
Take B1: the binding signal is 0.00826 KA relative to UGCAUGU.

Take B2: the binding signal was 0.0251 KA relative to UGCAUGU.

As for B3, the binding signal was 0.0109 KA relative to UGCAUGU.

On to B4, for which the binding signal is 0.00608 KA relative to UGCAUGU.

For B5, the binding signal is 0.00941 KA relative to UGCAUGU.

As to B6, the binding signal is 0.0111 KA relative to UGCAUGU.

With B7, the binding signal is 0.00319 KA relative to UGCAUGU.

On to B8, for which the binding signal is 0.0104 KA relative to UGCAUGU.

In the case of B9, the binding signal was 0.038 KA relative to UGCAUGU.

With B10, the binding signal is 0.0202 KA relative to UGCAUGU.

Take B11: the binding signal is 0.0219 KA relative to UGCAUGU.

For B12, the binding signal was 0.0184 KA relative to UGCAUGU.

As for B13, the binding signal was 0.0163 KA relative to UGCAUGU.

Take B14: the binding signal was 0.0187 KA relative to UGCAUGU.

Regarding B15, the binding signal is 0.0316 KA relative to UGCAUGU.

Turning to B16, the binding signal was 0.0288 KA relative to UGCAUGU.

With B17, the binding signal is 0.0486 KA relative to UGCAUGU.

Regarding B18, the binding signal is 0.0252 KA relative to UGCAUGU.

On to B19, for which the binding signal was 0.0329 KA relative to UGCAUGU.

Take B20: the binding signal was 0.0335 KA relative to UGCAUGU.

Turning to B21, the binding signal was 0.0146 KA relative to UGCAUGU.

On to B22, for which the binding signal is 0.0147 KA relative to UGCAUGU.

Turning to B23, the binding signal was 0.00711 KA relative to UGCAUGU.

As for B24, the binding signal was 0.0158 KA relative to UGCAUGU.

In the case of B25, the binding signal was 0.0133 KA relative to UGCAUGU.

Take B26: the binding signal was 0.0118 KA relative to UGCAUGU.

As to B27, the binding signal was 0.00809 KA relative to UGCAUGU.

In the case of B28, the binding signal is 0.0288 KA relative to UGCAUGU.

In the case of B29, the binding signal is 0.00766 KA relative to UGCAUGU.

For the molecule B30, the binding signal was 0.029 KA relative to UGCAUGU.

B31: the binding signal was 0.0372 KA relative to UGCAUGU.

In the case of B32, the binding signal was 0.0354 KA relative to UGCAUGU.

Take B33: the binding signal is 0.0253 KA relative to UGCAUGU.

Turning to B34, the binding signal was 0.0184 KA relative to UGCAUGU.

Regarding B35, the binding signal was 0.03 KA relative to UGCAUGU.

As for B36, the binding signal was 0.0374 KA relative to UGCAUGU.
